# Test results reported in PubChem BioAssay.
# Where “and” joins values, the source holds several entries; their conditions need not be identical. Equal entries are not always repeated. Calls of active or inactive are those of the source.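 The calls were made as follows, unless noted: active = thallium flux through the channel raised or lowered by more than 3 SD from vehicle-only wells, actives on both sides; inactive = the rest.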
# How the values were obtained:
# [1] = stimulators of nuclear beta-catenin in C2C12, primary screen, imaging, WNT3A-conditioned medium, mouse C2C12, NPC library (AID 1117326; in the data active = nuclear beta-catenin stimulation mostly above about 4.2%, no sharp cut-off; inactive = mostly below about 10%); conditions: stronger effect = higher value
# [2] = stimulators of insulin release from INS-1E, primary screen, cell-based, 5 mM glucose, NPC library (AID 1117329;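 active = compound raises insulin release from rat beta cells at 5 mM glucose, no numeric limit stated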); conditions: rat INS-1E insulin secretion, at 10 µM, stronger effect = higher value
# [3] = growth inhibition of GSK3B-pretreated HCT116 cells – cell-based, CellTiter-Glo, 0.2 to 20 µM (AID 1117336;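 active = compounds lowering colon cancer cell viability after pretreatment blocking the GSK3B kinase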); conditions: HCT116 viability after GSK3B inhibitor, at 20 µM, stronger effect = higher value
# [4] = inhibition of endothelial tube formation, primary screen, imaging, VEGF stimulated, CD31 staining, tube area, NPC library (AID 1117340;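 active = compound that reduces growth-factor-driven endothelial tube area in a mixed cell culture, no cutoff stated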); conditions: VEGF-stimulated ADSC/ECFC co-culture, at 10 µM, stronger effect = higher value
# [5] = glucagon-like peptide 1 release enhancers, primary assay, NCI-H716 cell line, NPC library (AID 1117341;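 active = compound raises GLP1 secretion from the human gut endocrine cells, with no numeric limit stated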); conditions: NCI-H716 cells, at 10 µM, stronger effect = higher value
# [6] = HCT116 colon cancer cell growth inhibition, primary screen, CellTiter-Glo luminescence, NPC library (AID 1117342;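 active = compounds that lower survival of HCT116 colon cancer cells in the luminescence readout, no numeric limit stated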); conditions: at 20 µM (top of the series)
# [7] = CellTiter-Glo luminescent readout of SW480 viability loss, NPC library primary (AID 1117343;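 active = compounds that lower viability of the colon cancer cells in the luminescence readout, with no numeric limit stated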); conditions: CellTiter-Glo luminescence; at 20 µM (top of the series)
# [8] = decreased DLD-1 cellular survival, CellTiter-Glo luminescent readout, NPC compound collection, primary HTS (AID 1117346;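 active = compounds that lower survival of DLD-1 colon cancer cells in the luminescence readout, no cutoff given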); conditions: DLD-1 viability, CellTiter-Glo luminescence; at 20 µM (top of the series)
# [9] = molecular target: 6-phosphogluconate dehydrogenase, decarboxylating (Homo sapiens) (UniProt P52209); assay: 6PGD enzyme inhibitors, primary screen, biochemical, human, recombinant enzyme, NADPH absorbance (AID 1159550;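 active = at least 20% inhibition of 6-phosphogluconate dehydrogenase activity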); conditions: recombinant 6PGD, NADPH absorbance 341 nm; at 10 µM; stronger effect = higher value
# [10] = modulation of C. elegans fzo-1 (AID 1259413; call rule not given here;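 also: fzo-1 mutant C. elegans worms in liquid wells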); conditions: C. elegans fzo-1 modulator screen, mean read-out; stronger effect = higher value
# [11] = differential killing of epithelial or mesenchymal cells, primary screen, imaging, PC-3E GFP, TEM4-18 mCherry, co-culture (AID 1345086;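 active = compounds killing one labelled cell type while sparing the other, by normalised counts and ratio limits, not self-fluorescent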;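 as to all read-outs here: cells exposed to compound for 72 h before imaging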;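 as to red/green cell ratio (normalised): normalised mesenchymal count divided by normalised epithelial count so high means epithelial killing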); conditions: imaging cell counts, at 1 µM; for red/green cell ratio (normalised): actives lie on both sides, counts scaled to control wells, 1 = unselective
# [12] = survival rescue of mitochondrial mutant cells in low glucose, primary screen, MELAS cybrids, Rieske KO mouse fibroblasts, CellTiter-Glo (AID 1508586;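 active = mean z-score across replicates of 1.96 or higher in either the MELAS or the Rieske mutant cell line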;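 also: z relative to plate mean and SD of compound and empty wells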)
# [13] = molecular target: NAD(+) hydrolase SARM1 (Homo sapiens) (UniProt Q6SZW1); assay: SARM1 TIR NADase inhibitors, cell lysate, NAD-Glo luminescence (AID 1508614;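 active = compound whose remaining NAD level is above about 45 nM, limit read from the data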;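 also: higher remaining NAD means stronger inhibition of SARM1 NADase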); conditions: SAM-TIR HEK293T lysate NADase, at 1 µM, stronger effect = higher value
# [14] = molecular target: Mitogen-activated protein kinase 7 (Homo sapiens) (UniProt Q13164); assay: ERK5 transactivation activators in reporter cells, primary screen, cell-based, HTS (AID 1508626;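 active = luciferase signal above three times the same-plate solvent-only control wells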;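 also: luciferase driven by Gal4-ERK5 fusion binding five Gal4 sites before minimal TATA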); conditions: HeLa Gal4-ERK5 transactivation, 18 h, at 5 µM, stronger effect = higher value
# F380Y = assay: modulators of BK channel variants, profiling panel, selectivity assay, cell-based, U2OS BacMam, thallium flux, beta subunits (AID 1259406); conditions: at 30 µM;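 also: initial slope of Thallos dye fluorescence rise after thallium is added; log ratio against the mean of 0.3% DMSO vehicle wells on the same plate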
# F380Y/beta1 = assay: as above; conditions: at 30 µM
# F380Y/beta2Delta = assay: as above; conditions: at 30 µM
# [15] = ICB984 medulloblastoma cell growth inhibition, synergistic combos for chromothripsis tumors, cisplatin or BGB combos (AID 1671451; call rule not given here;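 also: cells exposed for 96 hours before readout; 0% = vehicle DMSO and 100% = killing by high DMSO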); conditions: ICB984 medulloblastoma cells, drug combinations, stronger effect = higher value
# [16] = sensitizers of A549 cells to miR-34 induction, primary screen, imaging, A549 dox-inducible miR-34, nuclei and caspase counts (AID 1347080;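 active = compounds whose cell count with miR-34 switched on is under 0.7 times the count with it off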); conditions: A549 miR-34 inducible, Hoechst nuclei count, 48 h
# [17] = measured here: epithelial PC-3E GFP cell survival
# [18] = measured here: mesenchymal TEM4-18 mCherry cell survival
# [19] = MELAS cybrid survival, CellTiter-Glo 48 h, stronger effect = higher value
# [20] = Rieske KO mouse fibroblast survival, CellTiter-Glo 72 h
# Sequence of NAD(+) hydrolase SARM1 (Homo sapiens) (Q6SZW1 whole entry, looked up, the tested form may be a part): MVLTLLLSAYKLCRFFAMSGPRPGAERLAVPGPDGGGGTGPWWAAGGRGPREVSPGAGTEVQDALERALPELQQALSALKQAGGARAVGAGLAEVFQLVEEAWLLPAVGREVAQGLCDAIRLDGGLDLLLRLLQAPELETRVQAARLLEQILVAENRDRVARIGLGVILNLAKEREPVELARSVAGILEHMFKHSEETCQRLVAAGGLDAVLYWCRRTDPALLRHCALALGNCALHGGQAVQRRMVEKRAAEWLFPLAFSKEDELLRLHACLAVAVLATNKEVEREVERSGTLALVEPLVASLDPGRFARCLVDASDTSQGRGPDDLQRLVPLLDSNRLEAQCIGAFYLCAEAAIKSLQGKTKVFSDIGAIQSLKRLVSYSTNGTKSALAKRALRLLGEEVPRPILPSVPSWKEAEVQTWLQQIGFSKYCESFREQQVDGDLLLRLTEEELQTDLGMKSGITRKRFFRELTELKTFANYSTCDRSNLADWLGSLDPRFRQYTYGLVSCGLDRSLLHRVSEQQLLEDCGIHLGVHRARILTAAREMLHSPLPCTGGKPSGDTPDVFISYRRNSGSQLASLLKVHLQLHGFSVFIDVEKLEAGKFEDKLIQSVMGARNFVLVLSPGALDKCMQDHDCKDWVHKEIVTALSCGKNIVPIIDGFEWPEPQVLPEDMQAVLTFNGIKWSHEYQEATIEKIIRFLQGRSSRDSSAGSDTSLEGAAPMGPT
# Sequence of 6-phosphogluconate dehydrogenase, decarboxylating (Homo sapiens) (P52209 whole entry, looked up): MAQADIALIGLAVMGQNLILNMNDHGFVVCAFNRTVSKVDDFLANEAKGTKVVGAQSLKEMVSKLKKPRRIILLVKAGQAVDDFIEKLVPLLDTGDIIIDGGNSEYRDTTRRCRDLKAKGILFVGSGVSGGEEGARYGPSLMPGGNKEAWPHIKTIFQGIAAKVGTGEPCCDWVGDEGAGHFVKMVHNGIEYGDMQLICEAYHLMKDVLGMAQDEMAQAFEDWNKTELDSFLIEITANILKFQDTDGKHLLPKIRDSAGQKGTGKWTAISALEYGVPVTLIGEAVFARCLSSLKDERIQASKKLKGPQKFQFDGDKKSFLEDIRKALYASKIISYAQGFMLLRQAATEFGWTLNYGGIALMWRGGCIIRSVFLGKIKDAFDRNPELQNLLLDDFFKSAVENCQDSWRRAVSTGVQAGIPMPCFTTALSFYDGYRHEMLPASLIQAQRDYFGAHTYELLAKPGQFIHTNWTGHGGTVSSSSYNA
# Sequence of Mitogen-activated protein kinase 7 (Homo sapiens) (Q13164 whole entry, looked up, the tested form may be a part): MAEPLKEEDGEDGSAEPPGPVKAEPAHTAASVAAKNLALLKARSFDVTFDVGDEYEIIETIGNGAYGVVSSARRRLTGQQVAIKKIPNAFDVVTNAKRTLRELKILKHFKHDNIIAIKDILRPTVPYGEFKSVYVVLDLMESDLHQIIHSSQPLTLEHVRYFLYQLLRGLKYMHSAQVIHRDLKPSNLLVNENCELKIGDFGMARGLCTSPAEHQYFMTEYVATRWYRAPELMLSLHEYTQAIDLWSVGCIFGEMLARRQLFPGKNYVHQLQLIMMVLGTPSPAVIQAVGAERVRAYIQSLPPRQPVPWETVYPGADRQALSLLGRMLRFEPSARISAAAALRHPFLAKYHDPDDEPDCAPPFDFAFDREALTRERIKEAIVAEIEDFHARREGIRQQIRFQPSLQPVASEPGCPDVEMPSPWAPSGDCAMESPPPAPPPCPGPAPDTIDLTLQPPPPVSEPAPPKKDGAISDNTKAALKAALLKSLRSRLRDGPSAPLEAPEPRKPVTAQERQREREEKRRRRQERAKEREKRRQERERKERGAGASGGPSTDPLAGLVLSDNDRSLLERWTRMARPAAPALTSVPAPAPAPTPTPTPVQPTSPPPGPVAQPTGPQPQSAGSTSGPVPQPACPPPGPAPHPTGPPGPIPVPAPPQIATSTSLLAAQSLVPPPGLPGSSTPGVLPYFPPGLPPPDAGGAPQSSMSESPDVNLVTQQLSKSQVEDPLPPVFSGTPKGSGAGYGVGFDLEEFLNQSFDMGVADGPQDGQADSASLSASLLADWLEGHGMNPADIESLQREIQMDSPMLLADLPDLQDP
structure (smiles),measurement,setting,value
O=C(C1CCCCC1)N1CC(=O)N2CCc3ccccc3C2C1 (stereo not given),nuclear beta-catenin stimulation,[1]; at 10 µM,-0.4% (inactive)
same,nuclear beta-catenin stimulation,"[1]; stimulation, at 2 µM",-1.1%
same,insulin secretion stimulation,[2],2.5% (inactive)
same,viability decrease,[3],-3.8% (inactive)
same,tube area decrease,[4],-2.6% (inactive)
same,GLP1 secretion stimulation,[5],-2.7% (inactive)
same,inhibition of viability,[6],-11.5% (inactive)
same,viability decrease (inhibition),[7],19.5% (inactive)
same,viability decrease (inhibition),[8],-16.7% (inactive)
same,inhibition,[9],-0.949% (inactive)
same,mean signal,[10],236 (inactive)
same,red/green cell ratio (normalised),[11],1.48 (inactive)
same,normalised cell number,[11]; [17],0.96
same,normalised cell number,[11]; [18],1.42
same,z-score,[12]; [19],-0.396 (inactive) and 0.0285 (inactive) and 0.65 (inactive)
same,z-score,[12]; [20],-0.176 and 0.00765 and 0.589
same,remaining NAD,[13],10 nM (inactive)
same,luciferase signal,[14],32 AU (inactive)
same,log fold change Tl+ flux,F380Y,0.0282 (inactive)
same,log fold change Tl+ flux,F380Y/beta1,0.027 (inactive)
same,log fold change Tl+ flux,F380Y/beta2Delta,0.0335 (inactive)
CC(=O)OCC(CCn1cnc2cnc(N)nc21)COC(C)=O,nuclear beta-catenin stimulation,[1]; at 10 µM,0.9% (inactive)
same,nuclear beta-catenin stimulation,"[1]; stimulation, at 2 µM",2.8%
same,insulin secretion stimulation,[2],0.7% (inactive)
same,viability decrease,[3],-11.8% (inactive)
same,tube area decrease,[4],-3.2% (inactive)
same,GLP1 secretion stimulation,[5],0.4% (inactive)
same,inhibition of viability,[6],-2.1% (inactive)
same,viability decrease (inhibition),[7],15.5% (inactive)
same,viability decrease (inhibition),[8],-9.1% (inactive)
same,inhibition,[9],-8.38% (inactive)
same,mean signal,[10],292 (inactive)
same,red/green cell ratio (normalised),[11],0.92 (inactive)
same,normalised cell number,[11]; [17],1.23
same,normalised cell number,[11]; [18],1.14
same,z-score,[12]; [19],-0.188 (inactive) and -0.285 (inactive) and 0.439 (inactive)
same,z-score,[12]; [20],-0.751 and -0.17 and -0.227
same,remaining NAD,[13],10 nM (inactive)
same,luciferase signal,[14],160 AU (inactive)
same,inhibition,"[15]; BGB IC20 combo, at 0.005 µM",1.9%
same,inhibition,"[15]; BGB IC40 combo, at 0.005 µM",-6.07%
same,inhibition,"[15]; BGB IC40 combo, at 0.05 µM",-14.6%
same,inhibition,[15]; at 0.5 µM,-31.4% (inactive)
same,inhibition,"[15]; cisplatin combo, at 0.05 µM",-17.8%
same,inhibition,"[15]; cisplatin combo, at 0.5 µM",-37.3%
same,inhibition,"[15]; cisplatin combo, at 5 µM",-37.5%
same,inhibition,"[15]; measured here: 5 uM single agent, at 5 µM",-40.1%
same,log fold change Tl+ flux,F380Y,0.0311 (inactive)
same,log fold change Tl+ flux,F380Y/beta1,0.035 (inactive)
same,log fold change Tl+ flux,F380Y/beta2Delta,-0.0244 (inactive)
Oc1c(Cl)cc(Cl)c2cccnc12,nuclear beta-catenin stimulation,[1]; at 10 µM,25.3% (inactive)
same,nuclear beta-catenin stimulation,"[1]; stimulation, at 2 µM",10.8%
same,insulin secretion stimulation,[2],-1.7% (inactive)
same,viability decrease,[3],90.7% (active)
same,tube area decrease,[4],102% (active)
same,GLP1 secretion stimulation,[5],5.7% (inactive)
same,inhibition of viability,[6],91.3% (active)
same,viability decrease (inhibition),[7],111% (active)
same,viability decrease (inhibition),[8],90% (active)
same,inhibition,[9],13% (inactive)
same,mean signal,[10],244 (inactive)
same,red/green cell ratio (normalised),[11],0.97 (inactive)
same,normalised cell number,[11]; [17],1.04
same,normalised cell number,[11]; [18],1.01
same,fold change,"[16]; stronger effect = lower value, cell number ratio, induced over uninduced",1.3 (inactive) and 0.99 (inactive) and 0.933 (inactive)
same,fold change,[16]; measured here: relative caspase fold change +Dox/-Dox,0.88 and 1.1 and 1.4
same,cell count,"[16]; measured here: total cells with miR-34 induction, stronger effect = lower value",4540 and 5720 and 5380
same,cell count,[16]; measured here: total cells without miR-34 induction,3500 and 5780 and 5770
same,z-score,[12]; [19],-0.426 (inactive) and -0.351 (inactive)
same,z-score,[12]; [20],0.846 and 0.186
same,remaining NAD,[13],10 nM (inactive)
same,luciferase signal,[14],48 AU (inactive)
same,log fold change Tl+ flux,F380Y,0.177 (active)
same,log fold change Tl+ flux,F380Y/beta1,0.135 (active)
same,log fold change Tl+ flux,F380Y/beta2Delta,0.437 (active)
